Source: PubChem BioAssay AID449762 (Southern Research Specialized Biocontainment Screening …, 2010)
Out of some 330,000 compounds screened, about 1,900 (0.58%) were called active. About 4% were inconclusive and are not listed. Rule as the data show it: inconclusive = inhibition above about 70% without an active follow-up result; inactive = below that. Only a sample is shown. Entries with a potency or affinity are not part of this list.

Assay: M. tuberculosis growth inhibition, HTS (AID 449762);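 also: bacterial growth assessed after seven days of incubation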
Details: M. tuberculosis H37Rv growth inhibition, 7H9 media; at 25 µM; active compounds read high
With `CCCCNC(=O)C1=C(N)C(C(=O)Nc2ccc(C)c(S(=O)(=O)N3CCCCC3)c2)SC1=Nc1ccc(C)cc1C` (centres undefined) the inhibition was -11.1% (inactive).
With `O=C(CCc1nc(-c2ccccc2Cl)no1)NC1CCCC1` the inhibition was -5.48% (inactive).
For `COc1ccc(-c2cc(-c3ccccc3)c(C#N)c(S(C)(=O)=O)n2)cc1`, the inhibition was 8.53% (inactive).
With `CS(=O)c1nc(-c2ccc(Br)cc2)cc(-c2ccccc2)c1C#N` (centres undefined) the inhibition was 65% (inactive).
For `CC1(C)Cc2nc3nc(SCC(=O)NCCc4ccccc4)n(-c4ccccc4)c(=O)c3cc2CO1`, the inhibition was -2.48% (inactive).
For `S=C(Nc1cccc(Cl)c1)N1CCOCC1`, the inhibition was -10.2% (inactive).
In the case of `CCc1ccc2[nH]c(=O)c(CN(CCCN3CCOCC3)C(=O)Nc3ccccc3)cc2c1`, the inhibition is reported as 4.92% (inactive).
For `Cc1ccc2[nH]c(=O)c(CN(CCCN3CCOCC3)C(=O)Nc3cccc(Cl)c3)cc2c1`, the inhibition was 10.9% (inactive).
For `C=CC[C@@H](CC(=O)N[C@H](CO)Cc1ccccc1)C(=O)N[C@@H](C)COC(=O)[C@@H](CC=C)Cc1ccc(F)cc1`, the inhibition was 3.8% (inactive).
With `Clc1cccc(OCCCCN2CCCCC2)c1` the inhibition was 0.99% (inactive).
For `COc1ccccc1N1CCN(CCCCOc2ccc(F)cc2)CC1`, the inhibition was -1.86% (inactive).
In the case of `NC(=O)c1ccc(-c2ncc(-c3ccccc3)o2)cc1`, the inhibition is reported as 51.1% (inactive).
With `COC(=O)c1ccc(-c2n[nH]c(=O)c3ccccc23)cc1` the inhibition was -2.05% (inactive).
In the case of `CCN1C(=O)[C@H]2[C@@H](c3ccc(-c4ccc(C(C)=O)cc4)cc3)N3CCCC[C@@]3(C(=O)OC)[C@H]2C1=O`, the inhibition is reported as -6.49% (inactive).
In the case of `CCCCN1C(=N)N([C@@H](CCC)CN2CCC[C@H]2CN2C(N)=NC[C@H]2C(C)C)C[C@H]1[C@H](C)CC`, the inhibition is reported as 1.37% (inactive).
In the case of `O=C(Cc1ccccc1)c1nc2ccccc2s1`, the inhibition is reported as -3.11% (inactive).
In the case of `Cc1cc(C)cc(OCC(=O)OCC(=O)c2cc(C)n(C3CC3)c2C)c1`, the inhibition is reported as 54.3% (inactive).
With `Cc1cc(C(=O)COC(=O)COc2ccc(C#N)cc2)c(C)n1C1CC1` the inhibition was 3.67% (inactive).
With `CC(=O)NC(Cc1c[nH]c2ccccc12)C(=O)Nc1ccc2c(c1)OCO2` (centres undefined) the inhibition was -2.05% (inactive).
For `C/C(=N/OC(=O)c1c(-c2ccccc2Cl)noc1C)c1cnccn1`, the inhibition was 3.98% (inactive).
For `COc1ccc(CN2CCNC(=O)C2CC(=O)N(C)Cc2cc(C)no2)cc1OC` (centres undefined), the inhibition was -7.74% (inactive).
With `CCOC(=O)Cc1cc(=O)[nH]c(Nc2nc3ccccc3o2)n1` the inhibition was -2.99% (inactive).
For `COC(=O)Cc1cc(=O)[nH]c(Nc2nc3ccccc3o2)n1`, the inhibition was 29.9% (inactive).
For `C/C(Sc1nnc(Cc2ccccc2)o1)=C(/O)c1ccccc1`, the inhibition was -0.32% (inactive).
